Test results reported in PubChem BioAssay.
The source made the active and inactive calls.

How the values were obtained:
[1] = small molecules captured by biotinylated probe aFSTL3 – biochemical, small-molecule microarray, fluorescence 635/667, stem cell growth factor project, primary screen (AID 1064); conditions: higher = more signal;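 also: measures binding of the biotinylated anti-FSTL3 antibody to printed compounds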
[2] = binders from COS7 lysate, DM2A8 probe, primary screen, torsin A project, cell lysate, small-molecule microarray, fluorescence 635/667 (AID 1065); conditions: higher = more signal, COS7 lysate expressing mutant human TOR1A
[3] = small molecules captured by biotinylated probe aFGF2 – biochemical, small-molecule microarray, fluorescence 635/667, stem cell growth factor project, primary screen (AID 1067); conditions: higher = more signal;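 also: measures binding of biotinylated aFGF2 protein to printed compounds on slides; z-score merges feature fluorescence and signal-to-noise across triplicate slides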
[4] = small molecules captured by biotinylated probe aFGF10 – biochemical, small-molecule microarray, fluorescence 635/667, stem cell growth factor project, primary screen (AID 1071); conditions: higher = more signal;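 also: score merges 667 nm spot intensity and signal to noise from triplicate slides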
[5] = target: Neurogenic locus notch homolog protein 2 (Homo sapiens) (UniProt Q04721); assay: small molecules binding Notch2 protein – biochemical, small-molecule microarray, 635 nm fluorescence, stem cell growth factors, primary screen (AID 1073); conditions: higher = more signal
[6] = target: Pro-neuregulin-1, membrane-bound isoform (Homo sapiens) (UniProt Q02297); assay: small molecules binding neuregulin-1 protein – biochemical, small-molecule microarray, fluorescence 635/667, psychiatric disease protein project, primary screen (AID 1075); conditions: NRG1 binding, 635 nm fluorescence, higher = more signal;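 also: score combines 667 nm spot fluorescence with signal to noise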
[7] = test system: Neuregulin-1 EGF-like domain; assay: small molecules binding NRG1 EGF domain – biochemical, small-molecule microarray, 635 nm fluorescence, primary screen (AID 1081); conditions: higher = more signal;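 also: binding of the protein to compounds printed on small-molecule microarray slides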
[8] = FRG1 expression reporter modulators in myotubes – cell-based, C2C12 myotubes, firefly/Renilla luciferase, luminescence, FRG1 inhibition for FSHD, primary screen (AID 1084); conditions: FRG1 promoter luciferase, higher = more signal, called active from +8 up or from −8 down
[9] = small molecules captured by biotinylated probe aFST – biochemical, small-molecule microarray, fluorescence 635/667, stem cell growth factor project, primary screen (AID 1086); conditions: higher = more signal;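 also: score merges 667 nm fluorescence with signal-to-noise of each printed compound spot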
[10] = binders of probe aHhip on microarray, primary screen, stem cell growth factor project, biochemical, small-molecule microarray, fluorescence 635/667 (AID 1087); conditions: higher = more signal;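 also: score merges spot fluorescence at 667nm with spot signal to noise ratio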
[11] = test system: PRMT1 (protein arginine N-methyltransferase 1); assay: small molecules binding arginine methyltransferase PRMT1 – biochemical, small-molecule microarray, 635 nm fluorescence, primary screen (AID 1088); conditions: higher = more signal;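 also: binding of Prmt1 protein to compounds spotted on small-molecule microarray slides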
[12] = growth effects on S. cerevisiae YJM789 – YJM789 clinical isolate, OD600, 24 h, basal, primary screen (AID 1089); conditions: higher = more signal, called active from +8 up or from −8 down;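 also: growth of clinical yeast isolate S. cerevisiae YJM 789 seeded 1000 cells per well; test concentration not given here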
[13] = S. pombe growth modifiers, basal conditions – strain 972, OD600, 24 h, no modulator, primary screen (AID 1090);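 also: basal condition with compound alone and no growth modifier present; test concentration not given here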; conditions: S. pombe 972 growth, higher = more signal, called active from +8 up or from −8 down
[14] = budding yeast growth modifiers under rapamycin – strain BY4716, OD600, 96 h, primary screen (AID 1091); also: test concentration not given here; conditions: S. cerevisiae BY4716 + rapamycin, higher = more signal, called active from +8 up or from −8 down
[15] = target: Torsin-1A-interacting protein 2 (Homo sapiens) (UniProt Q8NFQ8); assay: small molecules binding lysate-expressed LULL1 – cell lysate, human LULL1 lysate, 635/667 nm fluorescence, primary screen (AID 1092); conditions: small-molecule microarray, hLULL1 lysate binding, 635 nm fluorescence; higher = more signal;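 also: probe is lysate of COS7 cells overexpressing human LULL1; score merges per-feature 667 nm fluorescence with signal-to-noise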
[16] = optical density change of DRC41 E. coli – strain DRC41, OD650, 24 h, E. coli filamentation project, primary screen (AID 1093);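 also: MC1000 strain lacking acrAB efflux and sulA so SOS filamentation is blocked; test concentration not given here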; conditions: E. coli DRC41 growth, higher = more signal, called active from +8 up or from −8 down
[17] = probe aLefty2 binding to arrayed compounds – biochemical, biotinylated probe, 635/667 nm fluorescence, primary screen (AID 1094); conditions: small-molecule microarray, higher = more signal;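 also: score merges spot fluorescence near 667 nm with spot signal-to-noise ratio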
[18] = test system: Noggin (protein binding on small-molecule microarray); assay: small molecules binding Noggin protein – biochemical, 635/667 nm fluorescence, primary screen (AID 1095); conditions: 635 nm fluorescence, higher = more signal;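 also: score merges 667 nm feature fluorescence with signal to noise over triplicate slides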
[19] = target: Neurogenic locus notch homolog protein 3 (Homo sapiens) (UniProt Q9UM47); assay: small molecules binding NOTCH3 protein – biochemical, 635/667 nm fluorescence, primary screen (AID 1096); conditions: small-molecule microarray, 635 nm fluorescence, higher = more signal
[20] = probe aEGFR binding to arrayed compounds – biochemical, biotinylated probe, 635/667 nm fluorescence, primary screen (AID 1097); conditions: small-molecule microarray, higher = more signal;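 also: probe is a biotinylated anti-EGFR antibody binding compounds printed on slides; score combines fluorescence near 667 nm and signal to noise of each spot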

Chain of Neurogenic locus notch homolog protein 3 (Homo sapiens) (Q9UM47 whole entry, looked up): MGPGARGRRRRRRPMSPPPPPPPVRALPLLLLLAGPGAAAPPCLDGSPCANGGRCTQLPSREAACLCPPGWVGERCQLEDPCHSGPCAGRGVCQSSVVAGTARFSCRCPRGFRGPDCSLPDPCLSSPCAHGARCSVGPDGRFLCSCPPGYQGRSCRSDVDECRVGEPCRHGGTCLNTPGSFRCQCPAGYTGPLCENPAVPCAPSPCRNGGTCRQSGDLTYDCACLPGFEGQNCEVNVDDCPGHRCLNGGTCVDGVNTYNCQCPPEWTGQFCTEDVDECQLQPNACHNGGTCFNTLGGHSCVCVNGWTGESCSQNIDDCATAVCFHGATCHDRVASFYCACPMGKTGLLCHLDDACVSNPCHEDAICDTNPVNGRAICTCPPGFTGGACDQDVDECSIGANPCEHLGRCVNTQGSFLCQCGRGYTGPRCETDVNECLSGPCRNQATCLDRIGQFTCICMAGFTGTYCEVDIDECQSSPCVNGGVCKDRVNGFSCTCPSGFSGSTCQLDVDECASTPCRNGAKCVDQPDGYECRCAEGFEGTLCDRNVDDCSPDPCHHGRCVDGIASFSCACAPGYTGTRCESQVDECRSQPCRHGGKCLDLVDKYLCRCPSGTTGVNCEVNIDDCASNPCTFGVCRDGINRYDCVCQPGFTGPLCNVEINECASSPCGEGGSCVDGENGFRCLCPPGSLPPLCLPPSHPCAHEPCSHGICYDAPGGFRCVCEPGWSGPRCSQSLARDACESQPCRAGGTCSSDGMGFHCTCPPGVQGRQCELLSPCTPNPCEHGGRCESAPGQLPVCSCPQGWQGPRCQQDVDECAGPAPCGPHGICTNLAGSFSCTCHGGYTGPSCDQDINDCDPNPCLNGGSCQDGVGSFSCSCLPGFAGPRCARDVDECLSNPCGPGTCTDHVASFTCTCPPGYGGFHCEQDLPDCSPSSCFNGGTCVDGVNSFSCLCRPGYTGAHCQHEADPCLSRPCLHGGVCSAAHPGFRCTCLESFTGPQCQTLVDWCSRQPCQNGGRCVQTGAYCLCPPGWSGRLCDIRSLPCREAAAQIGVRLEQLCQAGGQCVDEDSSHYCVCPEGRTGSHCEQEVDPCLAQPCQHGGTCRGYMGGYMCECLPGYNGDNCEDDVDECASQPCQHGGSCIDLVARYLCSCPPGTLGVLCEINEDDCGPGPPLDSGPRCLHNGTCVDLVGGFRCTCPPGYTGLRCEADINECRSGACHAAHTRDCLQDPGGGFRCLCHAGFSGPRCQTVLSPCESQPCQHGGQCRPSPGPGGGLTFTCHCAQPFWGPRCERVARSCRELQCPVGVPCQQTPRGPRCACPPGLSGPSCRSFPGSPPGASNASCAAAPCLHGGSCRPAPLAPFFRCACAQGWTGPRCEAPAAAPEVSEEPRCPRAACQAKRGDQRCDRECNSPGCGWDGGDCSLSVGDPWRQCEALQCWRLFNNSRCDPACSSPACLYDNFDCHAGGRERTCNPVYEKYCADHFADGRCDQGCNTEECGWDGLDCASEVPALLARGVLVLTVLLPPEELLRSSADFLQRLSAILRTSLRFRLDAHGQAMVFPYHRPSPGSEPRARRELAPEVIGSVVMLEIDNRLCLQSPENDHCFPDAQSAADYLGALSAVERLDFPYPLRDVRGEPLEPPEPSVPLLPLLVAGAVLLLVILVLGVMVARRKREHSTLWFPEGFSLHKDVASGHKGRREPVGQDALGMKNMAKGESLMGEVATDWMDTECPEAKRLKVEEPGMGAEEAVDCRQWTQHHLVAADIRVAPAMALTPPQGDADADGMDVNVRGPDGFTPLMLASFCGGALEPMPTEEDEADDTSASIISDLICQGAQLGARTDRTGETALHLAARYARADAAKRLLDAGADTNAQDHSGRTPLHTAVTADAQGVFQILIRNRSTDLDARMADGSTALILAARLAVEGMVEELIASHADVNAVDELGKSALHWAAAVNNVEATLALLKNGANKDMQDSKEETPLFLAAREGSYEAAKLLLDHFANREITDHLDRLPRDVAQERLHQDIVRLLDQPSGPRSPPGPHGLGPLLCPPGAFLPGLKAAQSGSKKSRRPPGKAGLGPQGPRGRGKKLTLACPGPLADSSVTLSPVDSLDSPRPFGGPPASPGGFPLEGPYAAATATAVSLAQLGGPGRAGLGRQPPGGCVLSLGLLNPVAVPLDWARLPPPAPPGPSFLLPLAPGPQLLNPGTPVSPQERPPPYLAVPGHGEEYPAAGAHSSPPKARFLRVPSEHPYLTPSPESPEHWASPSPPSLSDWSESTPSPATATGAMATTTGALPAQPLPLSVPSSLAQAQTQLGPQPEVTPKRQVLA
Chain of Pro-neuregulin-1, membrane-bound isoform (Homo sapiens) (Q02297 whole entry, looked up, the tested form may be a part, canonical isoform): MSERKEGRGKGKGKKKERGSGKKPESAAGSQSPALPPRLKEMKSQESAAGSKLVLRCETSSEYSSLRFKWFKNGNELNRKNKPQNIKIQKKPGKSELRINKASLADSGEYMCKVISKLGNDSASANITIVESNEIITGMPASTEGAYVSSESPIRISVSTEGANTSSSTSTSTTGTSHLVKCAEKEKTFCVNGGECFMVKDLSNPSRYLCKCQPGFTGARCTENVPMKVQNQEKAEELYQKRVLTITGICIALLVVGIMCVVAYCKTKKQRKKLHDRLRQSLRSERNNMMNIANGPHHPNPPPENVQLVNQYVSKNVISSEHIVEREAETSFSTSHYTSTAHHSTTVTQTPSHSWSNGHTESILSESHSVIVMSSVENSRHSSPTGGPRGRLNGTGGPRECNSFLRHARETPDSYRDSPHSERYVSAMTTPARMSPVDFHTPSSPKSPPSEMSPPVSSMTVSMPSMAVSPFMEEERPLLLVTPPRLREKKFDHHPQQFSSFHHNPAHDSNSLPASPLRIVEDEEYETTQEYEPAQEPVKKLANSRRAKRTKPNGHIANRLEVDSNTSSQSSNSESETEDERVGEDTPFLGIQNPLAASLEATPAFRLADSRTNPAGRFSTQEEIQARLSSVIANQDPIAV
Chain of Torsin-1A-interacting protein 2 (Homo sapiens) (Q8NFQ8 whole entry, looked up): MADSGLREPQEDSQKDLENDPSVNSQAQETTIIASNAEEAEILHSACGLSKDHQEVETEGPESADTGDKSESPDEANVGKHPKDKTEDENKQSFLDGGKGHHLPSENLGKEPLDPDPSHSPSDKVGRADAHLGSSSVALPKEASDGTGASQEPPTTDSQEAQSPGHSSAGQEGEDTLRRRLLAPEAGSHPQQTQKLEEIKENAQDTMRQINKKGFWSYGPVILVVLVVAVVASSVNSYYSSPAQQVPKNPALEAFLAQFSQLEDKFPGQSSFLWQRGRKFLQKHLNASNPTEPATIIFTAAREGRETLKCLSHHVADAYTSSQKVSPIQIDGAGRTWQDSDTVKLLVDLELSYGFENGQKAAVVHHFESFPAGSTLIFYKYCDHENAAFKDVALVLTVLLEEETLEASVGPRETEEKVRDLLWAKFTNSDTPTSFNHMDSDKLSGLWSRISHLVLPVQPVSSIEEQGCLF

Compound | composite z-score [1] | composite z-score [2] | composite z-score [3] | composite z-score [4] | composite z-score [5] | composite z-score [6] | composite z-score [7] | z-score [8] | composite z-score [9] | composite z-score [10] | composite z-score [11] | z-score [12] | z-score [13] | z-score [14] | composite z-score [15] | z-score [16] | composite z-score [17] | composite z-score [18] | composite z-score [19] | composite z-score [20]
CCOC(=O)C[C@H]1[C@H](OC(=O)Cc2ccc3c(c2)OCO3)[C@@H](NC(=O)Cc2ccc(OC)cc2)c2cc(OCCCO)ccc2N1C(=O)c1ccc2ccccc2n1 | -0.362 | 0.401 | -0.104 | 0.466 | 0.255 | 0.371 | 0.752 | -3.56 (inactive) | 0.103 | -0.274 | 0.317 | -2.05 (inactive) | -1.34 (inactive) | 0.758 (inactive) | 0.708 | 2.08 (inactive) | -0.137 | 0.14 | 0.32 | -0.146
CN(C)CCCNC(=O)[C@@]1(c2ccc([N+](=O)[O-])cc2)CC(=O)N(CC23CC4CC(CC(C4)C2)C3)[C@@H]1c1ccc(CO)cc1I | -0.319 | 0.634 | -0.0687 | 0.272 | 1.2 | 0.343 | 1.36 | -2.44 (inactive) | 1.48 | 0.0749 | 1.53 | -25.1 (active) | -18.6 (active) | -2.21 (inactive) | 2.35 | -6.64 (inactive) | -0.182 | 1.75 | 1.06 | 0.0209
Cc1ccc(S[C@]2(C(=O)O)CC(=O)N(Cc3cc(C(F)(F)F)cc(C(F)(F)F)c3)[C@@H]2c2ccc(CO)cc2)cc1 | 0.591 | -0.378 | -0.175 | -1.71 | -2.43 | 0.203 | 0.406 | 0.0661 (inactive) | -0.395 | -0.464 | -0.224 | 0.952 (inactive) | -0.539 (inactive) | -0.0248 (inactive) | 1.53 | -1.17 (inactive) | -0.142 | -1.6 | -2.63 | -0.373
O=C(CS)NCCCCCNC(=O)[C@@H]1C[C@@H]2C(=O)N3CCC[C@H]3C(=O)N2[C@@H]1c1cccc(OCCO)c1 | 0.511 | 1.59 | -0.106 | 0.051 | -0.377 | 1.19 | 1.43 | 0.174 (inactive) | -0.599 | -0.166 | 1.07 | 0.147 (inactive) | 0.793 (inactive) | -0.153 (inactive) | 2.74 | -1.01 (inactive) | -0.0998 | 0.102 | 0.0995 | -0.0828
COC(=O)[C@@]1(Cc2ccc(OC)cc2)[C@@H]2C(=CC(=O)[C@H]2CC(=O)C(=O)N(C)C)CN1C(=O)c1ccccc1 | 0.928 | -0.262 | 0.0921 | 0.582 | 1.77 | 1.39 | 1.18 | 1.46 (inactive) | 1.97 | 0.177 | 0.464 | 0.244 (inactive) | 0.693 (inactive) | 2.88 (inactive) | 3.54 | -1.08 (inactive) | 0.413 | -0.343 | 1.03 | 0.0364
COc1cc2c(cc1O)C(C)N(Cc1ccc([N+](=O)[O-])o1)CC2 (stereo not given) | 0.182 | 0.731 | -0.0138 | 1.15 | 1.3 | 1.53 | 1.08 | 0.11 (inactive) | 0.401 | 0.28 | 1.56 | -0.337 (inactive) | -3.24 (inactive) | -1.57 (inactive) | 1.74 | -0.741 (inactive) | 0.136 | 0.142 | 1.07 | 0.174
C=C(C)c1cc2c(c(CCCCCC)n1)[Si](C(C)C)(C(C)C)OC2 | -0.392 | -1.42 | -0.157 | -1.05 | -1.03 | -0.792 | -1.02 | -0.647 (inactive) | -0.437 | 0.0201 | -0.293 | 1.21 (inactive) | 0.653 (inactive) | -0.9 (inactive) | -1.03 | -1.17 (inactive) | -0.193 | -0.714 | -0.64 | -0.287
C=C(/C(=C/C[C@H](OC(=O)c1ccncc1)c1ccc(CO)o1)c1cc(C(=O)OC)ccc1OC)C(C)C | -0.259 | 0.816 | -0.0097 | 1.08 | 0.238 | 0.928 | 1.23 | -0.918 (inactive) | 0.201 | 0.113 | 1.44 | -0.0096 (inactive) | -0.515 (inactive) | -0.38 (inactive) | 1.6 | 0.425 (inactive) | -0.116 | 0.424 | 1.02 | -0.0902
Cc1cc(C)cc(N2C(=O)CSC2c2cccc([N+](=O)[O-])c2)c1 (stereo not given) | -0.0703 | 0.571 | -0.0036 | 0.887 | 1.17 | 1.4 | 1.21 | 1.07 (inactive) | 0.712 | -0.0994 | 1.56 | 0.0032 (inactive) | 0.223 (inactive) | 1.37 (inactive) | 2.39 | 1.58 (inactive) | 0.154 | 0.713 | 1.04 | 0.213
